Results from PubChem BioAssay (NCI).
The panel holds about 83,000 compounds, 20% with a hit somewhere; the sample as a whole holds those more often.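 Values shown are percent growth following 48 h exposure of cells in 96-well plates to a single concentration of compound; below 10 was considered active.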 A number with no mark means an inactive call. The source made the active and inactive calls.

Experiments:
Assay in all cases: NCI-60 one-dose screen, 48 h (100 = growth as untreated, 0 = no growth, -100 = all killed)
Details in all cases: 10 µM unless noted
T-47D breast = test system: T-47D breast
BT-549 breast = test system: BT-549 breast
MDA-MB-435 melanoma = test system: MDA-MB-435 melanoma
SW-620 colon = test system: SW-620 colon
MCF7 breast = test system: MCF7 breast
HCT-116 colon = test system: HCT-116 colon
HCC-2998 colon = test system: HCC-2998 colon
KM12 colon = test system: KM12 colon

| Structure (SMILES) | growth (T-47D breast) | growth (BT-549 breast) | growth (MDA-MB-435 melanoma) | growth (SW-620 colon) | growth (MCF7 breast) | growth (HCT-116 colon) | growth (HCC-2998 colon) | growth (KM12 colon) |
| --- | --- | --- | --- | --- | --- | --- | --- | --- |
| Cc1cccc2c(N)c3ccccc3nc12 | -2.75% (active) | 14% | -12.1% (active) | 0.0537% (active) | 5.35% (active) | 0.783% (active) | 2.09% (active) | 9.35% (active) |
| CCCCCCCCCCCC[n+]1ccc2ccccc2c1 | 5.61% (active) | -73.4% (active) | -69.6% (active) | -30% (active) | -10.3% (active) | -74.7% (active) | -84.7% (active) | -89.2% (active) |
| CCOc1ccc(C(C[N+](=O)[O-])Sc2ccccc2N)cc1 (stereo not drawn) | 42.8% | -74.9% (active) | 3.44% (active) | -40.4% (active) | 0.363% (active) | -55.6% (active) | -82.3% (active) | -51.3% (active) |
| COc1cc(/C=C/c2ccnc3ccccc23)cc(OC)c1OC | 41.1% | 11.7% | -8.94% (active) | 17.4% | 16.1% | 20% | 34.6% | 12.4% |
| O=C(c1ccccc1)c1ccc(O)c2ncccc12 | 10.6% | 56.3% | 56.7% | 17.1% | 10.5% | 13.7% | 35.8% | 27% |
| Nc1nc(N)c2cc(Sc3cccc(C(F)(F)F)c3)ccc2n1 | 45% | 50.3% | 28.8% | 22.5% | 23.9% | 15% | -57.2% (active) | 24.8% |
| O=C1c2ccccc2Cc2cccc(Cl)c21 | 92.8% | 93.3% | 120% | 112% | 96.1% | 97.4% | 81% | 106% |
| CCOC(=O)c1cc(CC)sc1NC(=O)CC(C)=O | 34.8% | 27.3% | 68.8% | 49.7% | 15.9% | 26.5% | 69.4% | 47.1% |
| S=C(SSC(=S)N1CCOCC1)N1CCOCC1 | 79.8% | 141% | 53.6% | -57.5% (active) | 66.5% | 40.1% | 49.6% | 69.5% |
| O=C1C(=O)c2cccnc2-c2ncccc21 | -68.8% (active) | -11.7% (active) | -69.6% (active) | -95.6% (active) | -55.4% (active) | -100% (active) | 30.5% | -47.2% (active) |
| COc1ccc(C(OCC2OC(n3ccc(NC(=O)c4ccccc4)nc3=O)C(O)C2O)(c2ccccc2)c2ccccc2)cc1 (stereo not drawn) | 40.2% | 44.3% | 31.1% | 56% | 13.3% | 3.43% (active) | 75.8% | 19.2% |
| CC1(C)OC2C(COC(c3ccccc3)(c3ccccc3)c3ccccc3)OC(c3c[nH]c4c(N)ncnc34)C2O1 (stereo not drawn) | 43.2% | 77.5% | 62.4% | 63.9% | 35% | 46.7% | 85.7% | 50.3% |
| COc1cc2c(c(OC)c1OC)-c1ccc(NCc3ccccc3)c(=O)cc1[C@@H](NC(C)=O)CC2 | 59.4% | 0.422% (active) | -54.8% (active) | 16.6% | 7.93% (active) | 9.33% (active) | 10.6% | 12.7% |
| O=C(c1ccc(O)c(Br)c1)c1ccc(O)c(Br)c1 | 106% | 100% | 118% | 109% | 117% | 101% | 105% | 99.2% |
| Cc1cc(N/N=C/c2ccccn2)nc2ccccc12 | 24.1% | 15.1% | 29.6% | 18.5% | 14% | 17.6% | 24.7% | 24.5% |
| CCCCCCCCCCCCN1C(C)=CS/C1=C\C=C\c1scc(C)[n+]1CCCCCCCCCCCC | 13.8% | 23.7% | 13.6% | 30.7% | 7.9% (active) | 17.7% | 28.4% | 14.8% |

| Structure (SMILES) | growth (T-47D breast) | growth (BT-549 breast) | growth (MDA-MB-435 melanoma) | growth (SW-620 colon) | growth (MCF7 breast) | growth (HCT-116 colon) | growth (HCC-2998 colon) | growth (KM12 colon) |
| --- | --- | --- | --- | --- | --- | --- | --- | --- |
| CCNc1nnnn1CC | 106% | 110% | 107% | 104% | 95.7% | 102% | 110% | 110% |
| CCC[CH2][Sn]1([CH2]CCC)[O]C2C(CO)OC(n3ccc(N)nc3=O)C2[O]1 (stereo not drawn) | -68.8% (active) | -85.2% (active) | -75.5% (active) | -77.1% (active) | -92.2% (active) | -73.6% (active) | -19.2% (active) | 7.12% (active) |
| Cc1nnc(N/N=C/c2ccc([N+](=O)[O-])o2)[nH]c1=O | -6.92% (active) | -22.1% (active) | 12% | 18.7% | 3.92% (active) | 9.54% (active) | 22.2% | 14.2% |
| COC(=O)c1ccc(=O)c2nc3/c(=C/O)c(O)cc(=O)c3[nH]c12 | 25.6% | 5.85% (active) | 23.4% | 29.5% | 2.95% (active) | -19% (active) | 24.9% | 31.1% |
| CCN1/C(=C/C(C)=C/c2sc3ccc4ccccc4c3[n+]2CC)Sc2ccc3ccccc3c21 | -69.8% (active) | -93.3% (active) | -97.2% (active) | -94.2% (active) | -84.5% (active) | -69.5% (active) | -76.1% (active) | -93.6% (active) |
| O=C(/C=C/c1ccccc1)c1ccccc1O | 62.6% | 70.5% | 80.6% | 75.1% | 26.7% | 62.9% | 96.3% | 28.2% |
| Cc1cc(=O)oc2cc(O)cc(O)c12 | 90.5% | 101% | 94.7% | 92% | 98% | 90.5% | 111% | 111% |
| CN(C)c1ccc(C(=C2C=CC(=[N+](C)C)C=C2)c2ccc(N(C)C)cc2)cc1 | -19.2% (active) | -66% (active) | -82.6% (active) | -67.2% (active) | -71.6% (active) | -83.3% (active) | -91.6% (active) | -95.6% (active) |
| CSc1nc(C)c(C(=O)CCN2CCN(c3ccccn3)CC2)s1 | 66.7% | 113% | 104% | 100% | 61.2% | 105% | 106% | 106% |
| CCCOS(=O)(=O)c1ccccc1 | 109% | 129% | 101% | 101% | 111% | 107% | 102% | 103% |
| Cc1ccc(/C=C2\CNC/C(=C\c3ccc(C)cc3)C2=O)cc1 | 14% | -72.2% (active) | -47.5% (active) | -44.1% (active) | 1.76% (active) | -60% (active) | -81.3% (active) | -78.6% (active) |
| COc1ccc(/C=C2/C(=O)ON=C2C)cc1 | 93% | 107% | 109% | 103% | 106% | 112% | 103% | 113% |
| CN(C)CCSC1=Nc2ccc(Cl)cc2C(c2ccccc2Cl)N(C)C1 (stereo not drawn) | 57.9% | 76.4% | 62.2% | 87.4% | 27.8% | 65.1% | 81% | 61.6% |
| CCCC[n+]1c(/C=C\c2c(OC)cc(OC)cc2OC)ccc2ccccc21 | -3.69% (active) | 15.5% | -41.2% (active) | 5.08% (active) | 4.3% (active) | 2.83% (active) | 2.5% (active) | -78.6% (active) |
| O=C1C=Cc2ccccc2/C1=C/c1nc(-c2ccccc2)oc1O | 65.5% | 102% | 97.5% | 97.4% | 39.6% | 81.5% | 129% | 92.1% |
